# High-throughput results: PubChem, several laboratories
# CYP2C19 inh: blocks human cytochrome P450 2C19; P33261; CYP2C19 Supersomes, luciferin-H EGE luminescence, 30 min; inhibition, % at 5 µM; 96,000 compounds, 21% hits;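 active = CYP2C19 inhibition above a set limit at 5 µM in the primary screen, cut at about 50% in these data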;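 note: plate controls were negative control wells for no effect and 2.5 mM tranylcypromine positive control for full effect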
# Target sequence (P33261 whole entry, looked up): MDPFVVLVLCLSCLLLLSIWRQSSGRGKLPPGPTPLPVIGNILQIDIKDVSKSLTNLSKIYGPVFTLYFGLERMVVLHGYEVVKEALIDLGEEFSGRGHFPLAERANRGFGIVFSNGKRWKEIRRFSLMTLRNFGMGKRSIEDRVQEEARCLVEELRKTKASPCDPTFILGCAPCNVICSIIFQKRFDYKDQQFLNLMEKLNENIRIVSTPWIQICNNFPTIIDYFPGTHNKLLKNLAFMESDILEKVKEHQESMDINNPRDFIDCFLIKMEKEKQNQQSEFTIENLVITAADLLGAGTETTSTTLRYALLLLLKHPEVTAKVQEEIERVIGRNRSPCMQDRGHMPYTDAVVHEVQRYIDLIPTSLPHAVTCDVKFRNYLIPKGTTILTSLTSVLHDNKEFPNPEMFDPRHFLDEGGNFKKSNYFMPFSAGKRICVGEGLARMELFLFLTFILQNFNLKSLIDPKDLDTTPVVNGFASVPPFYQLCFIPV
# CYP2C9 inh: human CYP2C9 inhibition; P11712; CYP2C9 Supersomes, luciferin-H conversion, luminescence; inhibition, % at 5 µM; 96,000 compounds, 20% hits;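 active = blocking of liver enzyme CYP2C9 beyond about 50% at 5 µM, limit read from the data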
# CYP2C19 activ: increases human CYP2C19 enzyme activity; 96,000 tested, under 10 active; AID 1025; activation factor at 5 µM; recombinant CYP2C19, luciferin-H EGE luminescence; stronger effect = higher value; 0 = fully inhibited enzyme, 1 = untreated enzyme;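 active = activation factor of at least 2 at 5 µM in the primary screen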;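 note: 0 = wells with 2.5 mM tranylcypromine and 1 = vehicle-only wells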
# CYP2C9 act: increases human cytochrome P450 2C9 activity | P11712 | activation factor at 5 µM | 96,000 compounds, 1.4% hits | recombinant CYP2C9, luciferin-H conversion, luminescence; stronger effect = higher value; factor 1 = untreated enzyme, 0 = blocked | AID 1024;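 active = activation factor of 2 or more for CYP2C9 at a 5 µM dose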;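 note: 0 = sulfaphenazole-blocked wells and 1 = vehicle-only wells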
# PostGolgi yeast: growth inhibition of a yeast mutant, post-Golgi transport screen. post-Golgi transport phenotypic cell assay. inhibition, % at 10 µM. 98,000 compounds, 0.9% hits;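 note: yeast cells grown in 1536-well plates; yeast grown about 18 h at 30C before absorbance read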
# PostGolgi ctrl: yeast control strain growth, post-Golgi counter-screen; efflux-deficient yeast background strain, growth absorbance A615, 16 h; inhibition, % at 10 µM; 98,000 compounds, 5% hits; AID 738
# * = called active by the depositor; · = not tested or not shown; ! = a repeat was not active. In the library only some 32% were active in any assay of this set; here they are far more common. Cut-off read from the data, not from the text of the source, unless noted: active = inhibition above about 30%; inactive = the rest.
SMILES,CYP2C19 inh,CYP2C9 inh,CYP2C19 activ,CYP2C9 act,PostGolgi yeast,PostGolgi ctrl
Cc1ccc(-c2[nH]nc3c2C(c2ccc(OC(=O)N4CCOCC4)cc2)C(C#N)=C(N)O3)cc1 (centres undefined),40,36,0.6,0.6,-5,0
CCOC(=O)N1CCC(N(C(=O)Nc2cccc(OC)c2)C(C)CC)CC1 (centres undefined),56*,14,0.4,0.9,2,21
O=C(CN1CCN(c2ccc(F)cc2)CC1)N1CCC(Cc2ccccc2)CC1,54*,69*,0.5,0.3,2,31*
Brc1cccc(-c2nnc(SCc3nc4ccccc4[nH]3)o2)c1,32,-27,0.7,1.3,-6,18
CCC(C)C(NC(=O)C1CCC(C)CC1)C(=O)NCc1ccccn1 (centres undefined),-4,-1,1,1,5,5
COC(=O)c1ccc(COc2cc(O)c3c(c2)OC(C)(C)CC3=O)cc1,51*,23,0.5,0.8,-4,12
O=C1CN=C(Nc2cccc(C(F)(F)F)c2)N1C1CCCC1,72*,82*,0.3,0.2,11,0
O=C(NCC(=O)N(CCc1ccccc1)C(C(=O)NC1CCCC1)c1cccnc1)c1ccco1 (centres undefined),54*,52*,0.5,0.5,4,10
Cc1onc(-c2ccccc2)c1C(=O)N1CCc2ccccc21,90*,41,0.1,0.6,8,11
Cc1cccc(-c2nsc(SCC(=O)N3CCCC3)n2)c1,50*,-11,0.5,1.1,2,18
CCCNC(=O)NC(=O)CSc1nnc(C)n1N,-9,-24,1.1,1.2,-18,3
O=C(c1cccs1)N1CCN(Cc2nc3ccccc3c(=O)[nH]2)CC1,-4,2,1,1,0,1
Cc1ccc(C(=O)/C=C/Nc2ccccc2C(N)=O)cc1,26,-2,0.7,1,-6,1
CCN(c1ccc(OC)cc1)c1ncnc2nc[nH]c12,-10,-8,1.1,1.1,10,3
COc1ccc2c(CC(=O)OCC(=O)NC(=O)c3cccn3C)coc2c1,-4,11,1,0.9,0,5
O=C(CCc1ccccc1)Nc1cc(Cl)ccc1O,99*,88*,0,0.1,21,13
COc1ccc(CC(=O)Nc2ccc(-c3noc(COc4ccccc4C)n3)cc2)cc1,10,21,0.9,0.8,-6,1
Cc1ccc(CNc2ccc3c(c2)OCO3)c(C)c1,31,15,0.7,0.8,-2,39*
CSc1ccccc1NC(=O)CN(c1cc(C)cc(C)c1)S(C)(=O)=O,58*,71*,0.4,0.3,10,4
O=C1NC2(NN1c1ccccc1)C1CC3CC(C1)CC2C3 (centres undefined),-1,-6,1,1.1,3,-5
CCC(=O)c1cc(-c2nc3ccccc3n2C)n(C)c1,56*,65*,0.4,0.3,-5,-1
Cn1nc(-c2ccc(Cl)cc2)c2cc(C(=O)N3CCOCC3)sc21,34,17,0.7,0.8,10,10
COc1cc(/C=N/n2cnnc2)ccc1OCc1ccccc1,70*,68*,0.3,0.3,16,-15
CCCNC(=O)Cn1cnc2sc(C(=O)Nc3cc(OC)c(OC)c(OC)c3)c(C)c2c1=O,37,48,0.6,0.5,4,3
Cc1nc(NCCO)c(C#N)c2c1COC(C)(C)C2,-8,-2,1.1,1,3,19
SMILES,CYP2C19 inh,CYP2C9 inh,CYP2C19 activ,CYP2C9 act,PostGolgi yeast,PostGolgi ctrl
CCCc1ccc(C(C)NC(=O)c2cnccn2)cc1 (centres undefined),76*,53*,0.2,0.5,-4,9
CC(C)CCNC(=O)CN(C(=O)CCC(=O)Nc1ccccn1)c1ccc2c(c1)OCO2,46,58*,0.5,0.4,-13,2
CCCS(=O)(=O)N1CCCC(C(=O)NC2CCCC(C)C2C)C1 (centres undefined),56*,37,0.4,0.6,5,-6
CC1CCc2nn(CC(=O)NC3CCCC3)cc2C1 (centres undefined),59*,29,0.4,0.7,2,7
O=C(Cn1cnc2c(nnn2Cc2ccc(Cl)cc2)c1=O)NCc1ccco1,·,·,·,·,-2,-6
Cn1c2c(c(=O)n(C)c1=O)C1(C(=O)Nc3ccccc31)C(C#N)=C(N)O2 (centres undefined),0,13,1,0.9,1,5
N#C/C(=N\Nc1cccc(Cl)c1)C(=O)c1ccccc1,32,63*,0.7,0.4,11,84*
CC(C)CN(C(=O)COC(=O)CCc1c[nH]c2ccccc12)C1CCS(=O)(=O)C1 (centres undefined),16,-124,0.8,2.2*,6,3
Cc1ccc(NC(=O)c2ccccc2)cc1OC(=O)c1ccccc1,33,21,0.7,0.8,-3,10
COc1ccccc1NC(=O)COC(=O)c1ccc(S(=O)(=O)NCc2ccco2)cc1,7,82*,0.9,0.2,-5,14
Cn1cnnc1SCC(=O)N(Cc1ccc2c(c1)OCO2)C1(C(=O)NC2CCCCC2)CCCC1,35,26,0.7,0.7,-3,-7
O=C(Cn1nnc(-c2ccccc2NC(=O)c2ccco2)n1)Nc1ccccc1,32,92*,0.7,0.1,0,13
Cc1ccc(Cn2ccc(NC(=O)c3cc(-c4ccco4)on3)n2)cc1,19,9,0.8,0.9,-7,9
CCOC(=O)Cn1c(=O)n(C2CCCC2)c(=O)c2ccccc21,91*,77*,0.1,0.2,22,-4
Cc1ccc(CNn2cnnc2SCC(=O)NC(C)(C)C)cc1,14,8,0.9,0.9,5,4
CCC(C)C(=O)Nc1nc(C)c(-c2csc(Nc3ccc(Cl)cc3)n2)s1 (centres undefined),40,58*,0.6,0.4,0,24
Cc1ccc(CNc2ccc(N3CCOCC3)cc2)s1,65*,18,0.4,0.8,18,6
N#C/C(=C\c1ccc(-c2ccccc2)o1)C(=O)Nn1cnnc1,92*,99*,0.1,0,-8,2
Cc1nn(Cc2cccc(C(=O)NC(C)c3ccc(C(C)(C)C)cc3)c2)c(C)c1[N+](=O)[O-] (centres undefined),78*,87*,0.2,0.1,51*,3
Cc1ccc(N2C(=O)c3n[nH]c(C)c3C2c2ccco2)cc1 (centres undefined),6,-6,0.9,1.1,8,4
O=C(Nc1cccnc1)Nc1ccc(Br)cc1Cl,23,29,0.8,0.7,-10,35*
CCC(OC(=O)CC1Sc2ccccc2NC1=O)C(=O)NCC1CCCO1 (centres undefined),30,39,0.7,0.6,4,10
CC(C)(C)C(=O)NC1CCN(C(=O)N2CCCC2)CC1,53*,6,0.5,0.9,-1,13
CCOC(=O)c1cc2sccc2n1CC(=O)O,3,28,1,0.7,0,-1
